Screening results from PubChem.
The list is not random: actives were taken first. Their share in the collection is about 5.4%.
GASC-1 inh: inhibitors of GASC-1 histone demethylase, primary screen, biochemical, fluorescence, DELFIA europium. AID 2099, 2009. GST-JMJD2C(1-420) H3K9me3 demethylation. 330,000 compounds, 0.069% hits. inhibition, % at 2.35 µM. Lysine-specific demethylase 4C (Homo sapiens), Q9H3R0;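 active = more than half of a compound's replicate wells show inhibition beyond 50%, single wells judged on their own value; inconclusive = some, but no more than half, of replicates pass 50% inhibition; inactive = no replicate passes 50% inhibition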;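 also: signal counts dimethyl H3K9 product captured on neutravidin plate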
Target sequence (Q9H3R0 1-420 limits assumed): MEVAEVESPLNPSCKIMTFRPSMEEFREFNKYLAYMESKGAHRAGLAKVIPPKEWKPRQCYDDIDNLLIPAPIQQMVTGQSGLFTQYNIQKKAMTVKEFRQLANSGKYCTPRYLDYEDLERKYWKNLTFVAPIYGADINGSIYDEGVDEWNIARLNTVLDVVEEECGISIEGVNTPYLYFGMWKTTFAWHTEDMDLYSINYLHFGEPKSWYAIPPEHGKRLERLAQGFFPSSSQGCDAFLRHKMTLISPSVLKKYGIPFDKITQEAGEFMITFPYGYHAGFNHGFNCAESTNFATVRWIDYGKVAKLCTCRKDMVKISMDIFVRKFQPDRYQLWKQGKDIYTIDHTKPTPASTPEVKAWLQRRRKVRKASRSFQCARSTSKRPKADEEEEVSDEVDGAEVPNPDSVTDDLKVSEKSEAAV
Exocytosis inh: LAMP-1 surface exposure blockers, TALL-104 cells – cell-based, flow cytometry, MLPCN library, primary screen; AID 651702, 2012; 360,000 compounds, 0.66% hits; TALL-104 LAMP-1 surface exposure; cells stimulated with thapsigargin and PMA; inhibition, % at 10 µM;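 active = inhibition above about 55%, limit read from the data; inconclusive = no clear call, values can overlap the other calls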
SMARCA2 act: SMARCA2 (BRM) function activators, primary screen, cell-based, luminescence, high throughput | MG213 cells, MMTV-luciferase reporter, dexamethasone, overnight | activation, % at 9.1 µM | 370,000 compounds, 1% hits; in the data active = activation above about 7.8%
PfM18AAP inh-1: PfM18AAP inhibitors, malaria aminopeptidase, primary screen, biochemical, QFRET, recombinant enzyme. M18 aspartyl aminopeptidase (Plasmodium falciparum 3D7). H-Glu-NHMec fluorogenic cleavage. inhibition, % at 7.35 µM. 290,000 compounds, 1.2% hits;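 active = inhibition above the campaign mean inhibition over all tested compounds plus 3 SD, cut at about 28% in these data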
MIN6 prolif: inducers of MIN6 beta-cell proliferation, primary screen, ATP luminescence, uHTS; proliferation, % at 10 µM; 330,000 compounds, 0.29% hits; MIN6 cells proliferation, ATPlite luminescence, 48 h; cells starved in 0.2% serum; 100% = growth in 10% serum;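 active = compounds whose signal lies at least 3.5 SD above the mean of all wells on their plate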
ALR inh: inhibitors of human ALR sulfhydryl oxidase, primary screen, biochemical, H2O2 detection, HRP-luminol luminescence, single point | purified ALR, DTT oxidation | FAD-linked sulfhydryl oxidase ALR (Homo sapiens), P55789 | 290,000 compounds, 3.8% hits | AID 485317, 2010 | inhibition, % (concentration not given with the values);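 active = mean replicate inhibition above about 79%, with every replicate also reaching it, limit read from the data; inconclusive = only one of the two criteria met; inactive = mean below limit and not every replicate reaching it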
PfM18AAP inh-2: PfM18AAP inhibitors, malaria aminopeptidase, confirmation, biochemical, QFRET, recombinant enzyme, triplicate | H-Glu-NHMec fluorogenic cleavage | AID 2170, 2009 | shares compounds with PfM18AAP inh-1 | inhibition, % at 7.35 µM | 2,400 compounds, 28% hits;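 active = mean inhibition over replicate wells above the hit cutoff set for the earlier primary screen, cut at about 29% in these data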
CTSL1 counter: cathepsin L1 inhibitors, retest, confirmation, counter-screen for PFM18AAP inhibitor project, biochemical, QFRET, triplicate; purified cathepsin L1, Z-Leu-Arg-MCA fluorescence; AID 2178, 2009; inhibition, % at 5.96 µM; 2,400 tested, under 10 active; shares compounds with PfM18AAP inh-1;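 active = average inhibition across replicates above the hit cutoff set in the earlier primary screen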
Hits are given with their value; – = inactive; ? = inconclusive; · = no result given.

SMILES | GASC-1 inh | Exocytosis inh | SMARCA2 act | PfM18AAP inh-1 | MIN6 prolif | ALR inh | PfM18AAP inh-2 | CTSL1 counter
CC(=O)N1CC[n+]2c(-c3ccc(Cl)cc3)csc21 | – | – | – | 38.8 | – | 98.5 | – | –
CN(C)/C=C1\NC(=S)N(c2ccccc2)C1=O | – | – | – | 73.4 | – | – | 50.9 | –
CC1(C)OC2C(CO)OC(n3cnc4c(=S)nc[nH]c43)C2O1 (configuration not stated) | – | – | – | 32 | – | – | – | –
CC(C)c1ccc(NC(=O)c2ccc(Br)o2)cc1 | – | – | – | – | – | – | · | ·
Oc1c(C=C2N=c3ccccc3=N2)sc(=S)n1-c1ccc(F)cc1 | – | – | – | 37.6 | – | – | – | –
CCOC(=O)[C@@H]1c2[nH]c3ccccc3c2C[C@@]2(C(=O)OC)C=CCN12 | · | · | – | · | · | · | · | ·
COC(=O)[C@]12C[C@H](CC(=O)N3CCN(C(=O)c4ccco4)CC3)C(=O)N(Cc3cccc4ccccc34)C1=C[C@H](C1CCCC1)O[C@@H]2C | · | · | – | · | · | · | · | ·
Cc1ncc(CO)c(/C=N/Nc2ccc(C(F)(F)F)cn2)c1O | – | – | – | 48 | – | – | – | –
O=C(c1ccc(Cl)cc1)c1c[nH]c(C(=O)NNc2cccc(Cl)n2)c1 | – | – | – | 51 | – | – | 36 | –
COC(=O)c1ccc(C(=O)OC)c(=O)[nH]1 | – | – | – | – | – | – | – | –
O=C(Nc1ccc2c(c1)OCO2)NC1(C(F)(F)F)Oc2ccccc2O1 | – | – | – | 57.2 | – | – | – | –
CCCC[C@H](C(=O)N(C)c1cccc(OC)c1)[C@@H](O)c1ccc2ccccc2c1 | · | · | – | · | · | · | · | ·
COc1ccc(/C=N/NS(=O)(=O)c2ccc(F)cc2)cc1COc1cc(F)ccc1[N+](=O)[O-] | – | – | – | 65 | – | – | – | –
CCOC(=O)c1sc(NC(=O)C2CCCO2)c(C(=O)OC)c1C (configuration not stated) | · | · | · | – | · | · | · | ·
Cc1cccc(C)c1NC(=O)CN(Cc1ccccc1)Cc1ccccc1 | · | – | – | · | · | · | · | ·
CC(=O)Oc1cc(O)c2c(c1)OC(c1ccc(OC(C)=O)c(OC(C)=O)c1)C(OC(C)=O)C2=O (configuration not stated) | – | – | – | 54 | – | 89 | 31 | –
O=C(C1=C[C@H](c2ccc3c(c2)OCO3)C[C@H](OCc2ccc(CO)cc2)O1)N1CCCCCCC1 | – | – | – | 32.7 | – | – | – | –
O=C(NNc1nc2cc3c(cc2s1)OCO3)c1ccccc1 | – | – | – | 47.9 | – | 99.3 | – | –
CCC(=O)N1Cc2cc(C(=O)Nc3nccs3)nc(-c3cccc(-c4ccccc4OC)c3)c2[C@H]1CCO | · | – | – | · | · | · | · | ·
Cc1ccc(Nc2nc(C(=O)N3CCC(C(=O)N4CCN(C)CC4)CC3)cs2)cc1 | – | – | – | – | – | – | · | ·
CCn1c(COc2ccccc2)nnc1SCC(=O)Nc1ccc(S(=O)(=O)Nc2cc(C)nc(C)n2)cc1 | · | · | – | · | · | · | · | ·
Cc1cc(SCC(=O)N/N=C/c2ccc(O)c(O)c2O)c(C)cc1Br | – | – | – | 53.0 | – | 95.2 | – | –
O=c1oc2ccccc2c2oc3cc(O)c(O)cc3c12 | – | – | – | 68 | – | · | 74 | –
Oc1ccc(NCc2ccc(OCc3ccccc3)cc2)cc1 | – | – | – | 45.8 | · | – | – | –
CC(=O)N[C@@H]1C=C[C@@H](CC(=O)NCc2ccc(Cl)cc2)O[C@@H]1CO | · | – | – | · | · | · | · | ·
COc1cc2c3c(c1)/C(=C1/SC(NC(C)=O)=NC1=O)C(=O)N3C(C)(C)C=C2C | – | – | – | – | – | – | · | ·
Cc1ccc(NS(=O)(=O)c2cc(NC(=O)c3ccc4c(c3)NC(=O)CS4)ccc2Cl)c(C)c1 | – | – | – | 31.7 | – | – | – | –
